Screening results (PubChem BioAssay)
DT40 TDP1 CPT – DT40-hTDP1 cell growth loss with CPT. chicken DT40 Tdp1-/-;hTDP1 cells + 20 nM CPT, ATP luminescence, 48 h. Potency, µM (titrated, usually from 46.2 µM), without a hit: at the top dose activity change, negative = growth inhibition, actives largely listed as inhibitors. 12% of 420,000 active. AID 686979; further: potency means the concentration at half of the fitted maximal effect; nearly all actives have a fitted effect of over 55% in size
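Chicken DT40 Tdp1-/- cells stably complemented with human TDP1 were seeded at 400 cells/well in medium containing 20 nM camptothecin, exposed to pin-transferred compounds, and grown at 37 °C for at least 48 hr. Viability was read as ATP luminescence.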
ALOX12 inh – inhibitors of human 12S-lipoxygenase ALOX12 | purified 12hLO, xylenol orange hydroperoxide absorbance | P18054 | Potency, µM (titrated, usually from 108 µM), without a hit: at the highest dose activity change, negative = inhibition, actives largely listed as inhibitors | 1.1% of 580,000 active | AID 1671190; further: potency means the concentration at half of the fitted maximal effect
Target sequence (P18054 whole entry, looked up): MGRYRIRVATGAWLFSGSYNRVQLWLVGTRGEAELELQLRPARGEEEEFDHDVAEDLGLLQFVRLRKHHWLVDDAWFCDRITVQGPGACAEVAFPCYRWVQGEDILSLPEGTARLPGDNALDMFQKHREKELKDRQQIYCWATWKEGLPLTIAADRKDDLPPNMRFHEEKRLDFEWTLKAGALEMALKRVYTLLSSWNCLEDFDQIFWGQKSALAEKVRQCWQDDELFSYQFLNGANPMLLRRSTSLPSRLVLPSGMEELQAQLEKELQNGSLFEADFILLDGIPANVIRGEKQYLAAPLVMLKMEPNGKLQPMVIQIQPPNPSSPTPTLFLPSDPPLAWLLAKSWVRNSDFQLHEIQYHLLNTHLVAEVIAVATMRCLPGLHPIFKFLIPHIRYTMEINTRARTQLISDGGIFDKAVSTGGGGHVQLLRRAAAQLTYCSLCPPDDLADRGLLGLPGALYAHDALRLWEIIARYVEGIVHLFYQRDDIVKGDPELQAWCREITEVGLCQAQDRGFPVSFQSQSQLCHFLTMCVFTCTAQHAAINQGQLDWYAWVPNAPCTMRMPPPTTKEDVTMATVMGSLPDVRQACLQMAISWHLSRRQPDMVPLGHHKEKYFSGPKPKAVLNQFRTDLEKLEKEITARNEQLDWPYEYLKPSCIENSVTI
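Hydroperoxide product was detected by ferrous iron/xylenol orange as the 573 to 405 nm absorbance ratio. Arachidonic acid at 40 uM (final) was turned over for 30 min at room temperature by 150 nM human 12hLO, pH 7.0 Hepes buffer, after 15 min compound preincubation.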
HT1080-NT tox – kills 2HG-producing HT-1080-NT fibrosarcoma cells; HT-1080-NT fibrosarcoma viability, CellTiter-Glo ATP luminescence, 48 h; Potency, µM (top dose mostly 46.1 µM), for the others: at the highest dose activity, negative = less viability, usual class: cytotoxic; 1.6% of 360,000 active;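 further: NT is the 2HG producing partner of a matched IDH1 knockdown line; potency means the concentration at half of the fitted maximal effect; 0% = DMSO-treated cells and -100% = media-only wells without cells; nearly all actives have a fitted effect of over 55% in size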
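HT-1080-NT; 750 cells/well; 5% FBS RPMI; 48 h compound, 37 degrees C; CellTiter-Glo luminescence; curve fitting and curve-class assignment.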
HT1080 IDH1KD tx – HT-1080 IDH1 knockdown cell toxicity (counter line) | HT-1080 IDH1 knockdown viability, ATP luminescence, 48 h | Potency, µM (top dose mostly 46.1 µM), for inactives: at the top dose activity, negative = toxicity, usual class: cytotoxic | 2% of 360,000 active | AID 686971;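 further: potency means the concentration at half of the fitted maximal effect; 0% = DMSO wells and -100% = cell-free medium wells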
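Luminescent ATP read-out (CellTiter-Glo, 10 min at room temperature) after 48 h compound exposure at 37 °C gave viability of IDH1-knockdown HT-1080 cells. Activity was normalised to DMSO and cell-free wells, then fitted as concentration-response curves.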
IL-1B inflam inh – blocks inflammasome-driven IL-1 beta release; THP-1 LPS/ATP IL-1B secretion, AlphaLISA, 16 h; hits give low values; activity change, % at 57.5 µM; 4.7% of 360,000 active; in the data active means activity change below about -50%; inconclusive means mostly about -30% to -49%
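THP-1 cells pretreated 1 hr with compounds (up to 57.5 uM final), then stimulated with LPS (250 ng/mL final) plus ATP (1.25 mM final); secreted IL-1B measured by AlphaLISA after 16 hr, decreased signal indicating inhibition.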
DT40 TDP1 no CPT – qHTS for Inhibitors of human tyrosyl-DNA phosphodiesterase 1 (TDP1): qHTS in cells in absence of CPT; DT40 Tdp1-/- hTDP1 cells, no CPT, ATP luminescence, 48 h; Potency, µM (series often up to 46.2 µM), for inactives: at the top dose activity change, negative = growth inhibition, actives largely listed as inhibitors; 15% of 420,000 active; AID 686978, 2013; further: potency means the concentration at half of the fitted maximal effect; nearly all actives have a fitted effect of over 55% in size
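Chicken DT40 Tdp1-/- cells stably complemented with human TDP1 were seeded at 400 cells/well with DMSO in place of 20 nM camptothecin. After compound pinning, cells grew at least 48 hr at 37 °C; viability read by CellTiter-Glo luminescence.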
Active calls of the source: *; i = inactive; ? = inconclusive; / = no result shown; [ ] = remark or other dose. Only a selection was taken, and hits are over-represented in it overall. Unless noted, the call rests on the fitted dose curve; in most records, active means well fitted curve in the direction sought with a large enough effect; inconclusive means small, poorly fitted or top-dose-only effect, or another doubt; inactive means no such curve, though single readings can be large; an effect the other way counts as inactive or inconclusive. Unless noted, on the % scale 0 is the no-effect control and ±100 the full control effect.

SMILES | DT40 TDP1 CPT | ALOX12 inh | HT1080-NT tox | HT1080 IDH1KD tx | IL-1B inflam inh | DT40 TDP1 no CPT
COc1ccc(C(=O)c2sc(Nc3ccccc3)c(C(N)=O)c2N)cc1 | / | 16µM* | / | / | / | /
O=C(C1=C[C@@H](c2ccc(C(F)(F)F)cc2)C[C@@H](OCCCCO)O1)N1CCCCCCC1 | 23µM* | ? | 1% | 9% | -19 | ?
O=C(CSc1nc2cc(Cl)ccc2s1)N1CCN(C(=O)c2ccco2)CC1 | ? | 383% | -1% | 0% | 23 | ?
O=S(=O)(c1ccc(Cl)s1)N1CCN(CCc2ccccc2)CC1 | -21% | ? | -13% | -10% | i | -26%
COC(=O)c1ccccc1NC(=O)NCCc1c(C)nn(C)c1C | ? | -19% | / | / | / | ?
CN(CCc1ccccc1)C(=O)c1[nH]c(C(F)(F)F)nc1-c1ccccc1 | -36% | -1% | 17% | -5% | 19 | -11%
Clc1ccc(-c2nc3ccncc3[nH]2)cc1 | 10µM* | -18% | ? | ? | 4 | ?
CNC(=O)c1ccc(NS(=O)(=O)c2cc(C(C)(C)C)ccc2C)cc1 | / | 10% | / | / | / | /
CCCCN1C(=O)c2[nH]nc(-c3ccccc3O)c2C1c1ccc(OCc2ccccc2)cc1 (stereo unspecified) | 18µM* | 1% | / | / | / | ?
CCOC(=O)N1CCN(c2nc(-c3ccccc3)c3ccccc3n2)CC1 | -26% | / | ? | 8% | -5 | 26µM*
COc1ccc(N(C(=O)c2ccccc2)S(=O)(=O)c2cccs2)cc1 | ? | 11% | 16µM* | ? | 8 | 21µM*
CN1C(=O)/C(=C/c2ccccc2F)Sc2ccc(C(=O)N3CCCC3)cc21 | ? | 37% | ? | ? | -75* | ?
CC(C)(Oc1nn(CCOc2ccccc2)c2ccccc12)C(=O)NCC1CCOCC1 | / | 5%[176 µM] | / | / | / | /
CC(C)COc1ccc(C(=O)N(Cc2ccco2)C2CCS(=O)(=O)C2)cc1 (stereo unspecified) | ? | 67% | -1% | -2% | 2 | 16µM*
COc1cccc(Cn2c(-c3nonc3N)nc3ccccc32)c1 | 2.9µM* | 0% | 2.6µM* | 2.1µM* | 50 | 2.9µM*
COc1ccc(-c2cc(C(F)(F)F)nc(SCC(=O)N3CCOCC3)n2)cc1OC | -18% | -2% | 5% | 3% | ? | ?
COc1ccc(/C=C/c2nc(C#N)c(NCCCN3CCOCC3)o2)cc1OC | / | -26% | / | / | / | /
O=C(/C=C\c1ccccc1)NCC(=O)N/N=C/c1ccc(O)cc1O | 21µM* | / | ? | ? | 177 | 8.2µM*
CNC(=O)OCc1nc(SSC(C)(C)C)n(C)c1COC(=O)NC | 2.1µM* | 5% | ? | 18µM* | -100* | 2.1µM*
CC1CCC(C(C)C)C(P(=O)(c2ccccc2)c2ccccc2)C1 (stereo unspecified) | / | 0% | / | / | / | /
Clc1ccc2c(NN=C3CCCC3)ccnc2c1 | / | 7.9µM* | / | / | / | /
COc1ccc(N2CCN(CCNC(=O)Nc3ccc([N+](=O)[O-])cc3OC)CC2)cc1 | 29µM* | ? | -2% | -28% | -18 | 23µM*
N=c1oc2ccccc2cc1C(=O)NC1CCCCCC1 | -29% | 6% | -2% | 6% | 0 | -18%
CCOC(=O)N1CCN(c2c(NCc3ccc(F)cc3)c(=O)c2=O)CC1 | 4.1µM* | -3% | 5.2µM* | 5.2µM* | 42 | 3.3µM*
O=C(NCC(c1cccnc1)N1CCc2ccccc21)c1ccc(Cl)cc1 (stereo unspecified) | 10µM* | 1% | / | / | / | 12µM*
SMILES | DT40 TDP1 CPT | ALOX12 inh | HT1080-NT tox | HT1080 IDH1KD tx | IL-1B inflam inh | DT40 TDP1 no CPT
O=C1CC/C=C\C[C@@H](CC(=O)N(CCO)Cc2ccccc2)C(=O)NCCO1 | -8% | -45% | 24% | 3% | -5 | -11%
CC(C)n1c(SCC(=O)NC2CCCCC2)nnc1-c1ccco1 | -16% | 2% | 17% | 19% | 11 | -4%
COc1ccccc1-c1cc(C(F)(F)F)nc(S(=O)(=O)CCCC(=O)N2CCOCC2)n1 | 2.6µM* | 0% | 16µM* | 16µM* | -118* | 2.3µM*
COCCN(CC(N)=O)S(=O)(=O)c1ccc(F)cc1Cl | / | 0% | / | / | / | /
Cn1cc(C(=O)N/N=C/C(Br)=C/c2ccccc2)ccc1=O | 3.3µM* | 0% | 21µM* | ? | ? | 2.3µM*
COc1ccc(/C=C/C(=O)Nc2ccccc2C(=O)O)cc1 | ? | -9% | -6% | -11% | 29 | -20%
COc1ccc(-c2noc(-c3ccc(NCc4ccccc4OC)c([N+](=O)[O-])c3)n2)cc1 | -18% | 0% | / | / | / | ?
CCN1CCc2c(sc(-n3cccc3)c2C(CCC(C)C)NC(=O)NCCC(=O)OC)C1 (stereo unspecified) | ? | -5% | / | / | / | 26µM*
CC(C)NC(=O)NC(=O)CSc1ccc(S(=O)(=O)N2CCCC2)cn1 | -9% | -20% | -6% | -9% | 2 | -13%
CCCN(CCC)CCCNC(=O)c1cc2c(=O)[nH]c3ccccc3c2s1 | 35% | 0% | -29% | -15% | -73* | -6%
O=C(NCCn1cccn1)c1coc(COc2cccc(C(F)(F)F)c2)n1 | / | 44% | / | / | / | /
O=C(OCc1nnnn1-c1ccccc1)C1(c2cccc(F)c2)CCCC1 | / | -33% | / | / | / | /
Cc1ccc2cc(CN(Cc3ccco3)C(=O)C3CCCCC3)c(=O)[nH]c2c1C | ? | 133% | 8% | 19% | -7 | ?
CS(=O)(=O)Cc1cc(Sc2ccccc2)nc(-c2ccncc2)n1 | -7% | ? | 12% | -2% | 45 | -21%
O=C(O)c1ccc2c(c1)S(=O)(=O)c1ccccc1C2=O | 4% | / | 1% | -1% | 8 | -4%
CN(CCn1ccnc1)Cc1cn(-c2ccccc2)nc1-c1ccc2c(c1)OCO2 | -15% | 10% | 1% | 15% | 4 | -14%
CCCOc1ccc(NC(=O)C(C)Oc2ccccc2F)c2cccnc12 (stereo unspecified) | / | 43% | / | / | / | /
C=CCn1c(=N)n(CC(=O)c2ccc(Br)cc2)c2ccccc21 | ? | 0% | ? | ? | -83* | ?
Cc1nc(N2CCC(C(=O)NCCc3cccs3)CC2)cc(C(F)(F)F)n1 | / | 35% | / | / | / | /
O=C(NCC1CCN(Cc2ccc(F)cc2)CC1)C1CCCN(c2ncnc3c2nc2n3CCCCC2)C1 (stereo unspecified) | ? | 9% | -11% | -1% | ? | ?
